Records with an inconclusive call do not appear. The source made the active and inactive calls. The call rests on the fitted dose curve; in most records, active means well fitted inhibition curve with a large enough effect; inconclusive means small, poorly fitted or top-dose-only effect; inactive means flat fitted curve, though single readings scatter.

The experiment has as its system CRL-7250. Briefly: qHTS assay to identify novel small-molecules to repurpose for Merkel cell carcinoma treatment (AID 1296009). Further: nearly all actives have a fitted effect of over 60% in size. The conditions noted are these: MCC and control cell lines, CellTiter-Glo viability, 72 h; series mostly up to 44.8 µM. Put shortly:
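Luminescence from CellTiter-Glo, read 10 min after addition at room temperature, reported viability following a 72 hr, 37 degree celsius treatment with NPC or MIPE compounds in titration; values normalized to plate controls.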
On the technique in general: qHTS replaces the single test concentration by a dilution series.
Consider `CN1CCN(C2=Nc3ccccc3Oc3ccc(Cl)cc32)CC1`, for which the compound was classed as inactive.

Consider `C[C@@H]1CC(=O)NN=C1c1ccc(NN=C(C#N)C#N)cc1`, for which the outcome was inactive.

Consider `CNCCc1ccccn1`, for which the call was inactive.

On to `COC(c1ccccc1)(c1ccccc1)[C@H](Oc1nc(C)cc(C)n1)C(=O)O`, for which the call was inactive.

As to `CC(C(=O)O)c1cccc(C(=O)c2ccccc2)c1` (stereo not given), the result was inactive.

`CN(C)[C@@H]1C(=O)C(C(N)=O)=C(O)[C@@]2(O)C(=O)C3=C(O)c4c(O)ccc(Cl)c4[C@@H](O)[C@H]3C[C@@H]12`: the compound was called inactive.

In the case of `Cc1cc2c(s1)Nc1ccccc1N=C2N1CCN(C)CC1`, the outcome was inactive.

On to `CN1CCN(CCCN2c3ccccc3Sc3ccc(Cl)cc32)CC1`, for which the compound was called inactive.

`CC(C)Nc1cccnc1N1CCN(C(=O)c2cc3cc(NS(C)(=O)=O)ccc3[nH]2)CC1`: the compound was called inactive.

Regarding `OCCN(CCO)c1nc(N2CCCCC2)c2nc(N(CCO)CCO)nc(N3CCCCC3)c2n1`, the call was inactive.

In the case of `Cc1ccc(S(=O)(=O)NC(=O)NN2CC3CCCC3C2)cc1` (stereo not given), the compound was classed as inactive.

As to `Cn1ccc2cc3c(cc21)CCN3C(=O)Nc1cccnc1`, the outcome is “inactive [at 17.4 µM]”.

`O=C1NC(c2ccccc2)(c2ccccc2)C(=O)N1COP(=O)(O)O`: the compound was called inactive.

Take `COc1ccccc1OCC(O)COC(N)=O` (stereo not given): the result was inactive.

As for `C[C@@H](O)[C@H]1C(=O)N2C(C(=O)O)=C(S[C@@H]3CN[C@H](C(=O)N(C)C)C3)[C@H](C)[C@H]12`, the call was inactive.

As for `O=NN(CCCl)C(=O)NC1CCCCC1`, the compound was called inactive.

On to `CCCCCOC(=O)Nc1nc(=O)n([C@@H]2O[C@H](C)[C@@H](O)[C@H]2O)cc1F`, for which the outcome was inactive.

Consider `Cc1ccc(C)c(OCCCC(C)(C)C(=O)O)c1`, for which the compound was classed as inactive.

`CS(=O)c1ccc(-c2nc(-c3ccc(F)cc3)c(-c3ccncc3)[nH]2)cc1` (stereo not given): the result was inactive.

For `CNCC[C@H](Oc1cccc2ccccc12)c1cccs1`, the outcome was inactive.

These data come from PubChem BioAssay (NCATS).
